In PubChem BioAssay (Tox21):
Inconclusive results are not listed. Calls of active or inactive are those of the source. Unless noted, the call rests on the fitted dose curve; in most records, active means well fitted curve in the direction sought with a large enough effect in the repeat runs; inconclusive means weak or mixed curves; inactive means flat fitted curve, though single readings scatter.

Key:
[1] = qHTS assay to test for compound auto fluorescence at 535 nm (green) in HEK293 cells (AID 720680)
[2] = qHTS assay to test for compound auto fluorescence at 535 nm (green) in HEK293 cell free culture (AID 720682)
In short: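 Read-out: 485/535 nm fluorescence intensity, calibrated against fluorescein. Medium only (DMEM + 10% FBS, no cells); test compound or DMSO vehicle added by pintool before plate reading.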

[3] = qHTS assay to test for compound auto fluorescence at 590 nm (red) in HEK293 cell free culture (AID 720683)
In short: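 Tox21 10K library compounds were pinned into cell-free DMEM with 10% FBS and fluorescence was read at excitation 540 nm. Activity is expressed as Rose Bengal sodium equivalency.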

[4] = qHTS assay to test for compound auto fluorescence at 590 nm (red) in HepG2 cell free culture (AID 720684)
In short: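 Ex 540 / Em 590 nm read of compound in cell-free MEM (10% FBS). Rose Bengal sodium reference.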

[5] = qHTS assay to test for compound auto fluorescence at 460 nm (blue) in HepG2 cell free culture (AID 720685)
In short: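 Cell-free plates of MEM plus 10% FBS received 23 nL compound or DMSO vehicle; blue-channel (405/460 nm) intensity scored against triamterene as reference fluorophore.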

[6] = qHTS assay to test for compound auto fluorescence at 535 nm (green) in HepG2 cell free culture (AID 720686)
[7] = qHTS assay to test for compound auto fluorescence at 460 nm (blue) in HepG2 cells (AID 720687)
In short: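 Cells (2,000/well in MEM with 10% FBS) attached overnight at 37 C, then were exposed to compound or DMSO for 1 hr at 37 C, 5% CO2. Fluorescence read at Ex/Em 405/460 nm, expressed as triamterene-equivalent signal.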

[8] = target: Glucocorticoid receptor (Homo sapiens) (UniProt P04150); assay: qHTS assay to identify small molecule agonists of the glucocorticoid receptor (GR) signaling pathway (AID 720691; active means well fitted activation curve with a large enough effect in the signal ratio in the repeat runs, not every such curve was filed as active; the % refers to the signal ratio)
Sequence of Glucocorticoid receptor (Homo sapiens) (P04150 whole entry, looked up): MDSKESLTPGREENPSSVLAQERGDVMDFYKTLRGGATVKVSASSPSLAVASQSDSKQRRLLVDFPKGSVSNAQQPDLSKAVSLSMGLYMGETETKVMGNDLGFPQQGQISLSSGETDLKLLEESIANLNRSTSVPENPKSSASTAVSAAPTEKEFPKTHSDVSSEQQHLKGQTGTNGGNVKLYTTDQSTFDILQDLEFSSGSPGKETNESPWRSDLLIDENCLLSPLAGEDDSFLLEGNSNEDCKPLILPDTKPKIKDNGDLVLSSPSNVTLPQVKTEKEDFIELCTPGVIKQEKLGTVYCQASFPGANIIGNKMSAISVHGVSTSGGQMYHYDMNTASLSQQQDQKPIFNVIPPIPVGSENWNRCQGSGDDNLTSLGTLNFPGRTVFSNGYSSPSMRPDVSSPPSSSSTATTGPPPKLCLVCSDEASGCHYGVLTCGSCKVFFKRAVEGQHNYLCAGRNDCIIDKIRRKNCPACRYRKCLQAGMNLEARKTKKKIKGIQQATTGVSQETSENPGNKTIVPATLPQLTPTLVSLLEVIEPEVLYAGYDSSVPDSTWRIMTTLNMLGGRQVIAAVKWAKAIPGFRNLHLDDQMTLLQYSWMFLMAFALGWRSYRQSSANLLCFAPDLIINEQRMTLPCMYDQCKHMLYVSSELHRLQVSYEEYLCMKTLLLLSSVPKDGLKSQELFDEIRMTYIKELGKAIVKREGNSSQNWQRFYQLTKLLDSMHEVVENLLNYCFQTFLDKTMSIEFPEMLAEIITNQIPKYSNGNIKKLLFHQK
In short: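 Measures GR pathway activation through a GRE-beta-lactamase reporter stably integrated in HeLa cells, with 18 h compound treatment at 37 C and fluorescence detection using a FRET substrate.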

[9] = target: Glucocorticoid receptor (Homo sapiens) (UniProt P04150); assay: qHTS assay to identify small molecule antagonists of the glucocorticoid receptor (GR) signaling pathway (AID 720692; active means well fitted inhibition curve with a large enough effect in the signal ratio in the repeat runs, not every such curve was filed as active; the % refers to the signal ratio)
In short: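 Tox21 10K library screened in concentration-response for blockade of dexamethasone (5 nM final)-induced GRE-bla reporter activity in HeLa cells; 18 h treatment, fluorescence read.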

[10] = qHTS assay to test for compound auto fluorescence at 460 nm (blue) in HEK293 cell free culture (AID 720681)
In short: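 Test compounds were pinned into cell-free culture medium (DMEM with 10% FBS) and fluorescence was read directly at Ex/Em 405/460 nm. Signals were expressed as fluorescence equivalents of triamterene, with DMSO vehicle as control.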
On the % scale 0 is the no-effect control and ±100 the full control effect.

CC1=NN(c2ccc(S(=O)(=O)O)cc2)C(=O)C1
inactive: outcome [1] | outcome [2] | outcome [3] | outcome [4] | outcome [5] | outcome [6] | outcome [7] | Potency [8] | outcome [9]

Cc1ccccc1C(N)=O
inactive: outcome [1] | outcome [2] | outcome [3] | outcome [4] | outcome [5] | outcome [6] | outcome [7] | Potency [8] | outcome [9]

CCCCCCCCCCOC(C)=O
inactive: outcome [1] | outcome [2] | outcome [3] | outcome [4] | outcome [5] | outcome [6] | outcome [7] | Potency [8] | outcome [9]

Cc1c(N)cccc1Cl
inactive: outcome [1] | outcome [2] | outcome [3] | outcome [4] | outcome [5] | outcome [6] | outcome [7] | Potency [8] | outcome [9]

C[C@@H](O)C(=O)O
inactive: outcome [10] | outcome [2] | outcome [3] | outcome [4] | outcome [5] | outcome [6] | outcome [7]

O=C(NCN1CCOCC1)c1cnccn1
inactive: outcome [1] | outcome [2] | outcome [3] | outcome [4] | outcome [5] | outcome [6] | outcome [7] | Potency [8] | outcome [9]

COC(=O)c1cc(Cl)cc(Cl)c1
inactive: outcome [1] | outcome [2] | outcome [3] | outcome [4] | outcome [5] | outcome [6] | outcome [7] | Potency [8] | outcome [9]

COC(=O)c1cccc(Cl)c1
inactive: outcome [10] | outcome [2] | outcome [3] | outcome [4] | outcome [5] | outcome [6] | outcome [7]

Cc1ccc(C(C)NC(=O)[C@@H](NC(=O)OC(C)C)C(C)C)cc1 (stereo not given in full)
inactive: outcome [1] | outcome [2] | outcome [3] | outcome [4] | outcome [5] | outcome [6] | outcome [7] | Potency [8] | outcome [9]

CC(N)CCCC(C)(C)O (stereo not given)
inactive: outcome [1] | outcome [2] | outcome [3] | outcome [4] | outcome [5] | outcome [6] | outcome [7] | outcome [9]

CC(C)COC(=O)c1ccccc1
inactive: outcome [1] | outcome [2] | outcome [3] | outcome [4] | outcome [5] | outcome [6] | outcome [7] | Potency [8] | outcome [9]

Cc1cc(C)c(C(=O)O)c(C)c1
inactive: outcome [1] | outcome [2] | outcome [3] | outcome [4] | outcome [5] | outcome [6] | outcome [7] | Potency [8] | outcome [9]

CC(=O)C(C)O (stereo not given)
inactive: outcome [10] | outcome [2] | outcome [3] | outcome [4] | outcome [5] | outcome [6] | outcome [7]

N#CCC(=O)NN
inactive: outcome [1] | outcome [2] | outcome [3] | outcome [4] | outcome [5] | outcome [6] | Potency [8] | outcome [9]

OCCN1CCOCC1
inactive: outcome [10] | outcome [2] | outcome [3] | outcome [4] | outcome [5] | outcome [6] | outcome [7]

CCCCCCCCCOC(=O)c1ccccc1C(=O)OCCCCCCCCC
inactive: outcome [1] | outcome [2] | outcome [3] | outcome [4] | outcome [5] | Potency [8]

CCCCOC(=O)C(C)O (stereo not given)
inactive: outcome [1] | outcome [2] | outcome [3] | outcome [4] | outcome [5] | outcome [7] | Potency [8] | outcome [9]

CC(C)(C)NC[C@H](O)COc1cccc2c1CCCC2=O
inactive: fluorescence, % of fluorescein [1] 0.0019% [at 18.6 µM] | activity change [2] -0.0347% [at 18.6 µM] | fluorescence, % of fluorescent control [3] -0.286% [at 18.6 µM] | fluorescence, % of Rose Bengal [4] 0.355% [at 18.6 µM] | fluorescence, % of fluorescent control [5] -0.0088% [at 18.6 µM] | fluorescence, % of fluorescein control [6] -0.0049% [at 18.6 µM] | fluorescence, % of fluorescent control [7] 0.0464% [at 18.6 µM] | outcome [9]

OC[C@@H](O)C(O)[C@@H](O)CO (stereo not given in full)
inactive: outcome [1] | outcome [2] | outcome [3] | outcome [4] | outcome [5] | outcome [6] | outcome [7] | outcome [9]

CCc1occc(=O)c1O
inactive: outcome [1] | outcome [2] | outcome [3] | outcome [4] | outcome [5] | outcome [6] | Potency [8]

Cc1ncc([N+](=O)[O-])n1CC(C)O (stereo not given)
inactive: outcome [1] | outcome [2] | outcome [3] | outcome [4] | outcome [5] | outcome [6] | outcome [7] | Potency [8] | outcome [9]

C=CCOC(=O)CCCCCC
inactive: outcome [1] | outcome [2] | outcome [3] | outcome [4] | outcome [5] | outcome [6] | outcome [7] | Potency [8] | outcome [9]

COc1nc(N)nc2nc[nH]c12
inactive: outcome [1] | outcome [2] | outcome [3] | outcome [4] | outcome [5] | outcome [6] | outcome [7] | Potency [8] | outcome [9]

CCO[Si](CC)(OCC)OCC
inactive: outcome [10] | outcome [2] | outcome [3] | outcome [4] | outcome [5] | outcome [6]
